# Records with an inconclusive call do not appear. The source made the active and inactive calls.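 Rule for the calls, unless noted: active = response below a set limit, under 55% cells CD8-positive and vesicle-bound, and CD8 cells' 90th-percentile brightness under 279; inactive = the rest.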
# Legend:
# [1] = rapamycin-like changes in RPL19A-GFP expression – cell-based, S. cerevisiae, multiplex flow cytometry, primary screen (AID 1862; in the data active = percent of DMSO control GFP below about 86%;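 note: lower values mimic rapamycin by blocking the RPL19A rise seen in DMSO cells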); conditions: S. cerevisiae RPL19A-GFP strain, flow cytometry fluorescence, 3 h; at 10 µM; stronger effect = lower value
# [2] = TOR pathway GLN3 branch reporter MEP2-GFP changes – S. cerevisiae, multiplex flow cytometry, primary screen (AID 1867;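 active = GFP response, as percent of the DMSO control, above the screen-wide mean plus 3 SD, about 139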;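 note: median GFP channel fluorescence of barcode-gated MEP2-GFP cells measured by flow cytometry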); conditions: S. cerevisiae MEP2-GFP strain, 3 h, at 10 µM, stronger effect = higher value, 100% means same as DMSO wells
# [3] = TOR pathway RTG branch CIT2 reporter changes – S. cerevisiae, GFP fusion, multiplex flow cytometry, primary screen (AID 1870;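 active = percent response above a set limit, the screen-wide mean plus 3 SD, cut at about 130% in these data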;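 note: barcoded CIT2-GFP strain pooled with four other GFP strains with rapamycin as positive control; median GFP fluorescence per well over plate mean of DMSO wells so 100% = DMSO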); conditions: S. cerevisiae CIT2-GFP expression, 3 h, at 10 µM, stronger effect = higher value
# [4] = TOR pathway LAP4-GFP level changes – S. cerevisiae, multiplex flow cytometry, primary screen (AID 1873;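 active = GFP signal, as percent of the solvent control, above the screen mean plus 3 SD, about 149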); conditions: S. cerevisiae LAP4-GFP expression, 3 h, at 10 µM, stronger effect = higher value
# [5] = yeast AGP1-GFP level changes, GLN3 branch – cell-based, multiplex flow cytometry, S. cerevisiae, primary screen (AID 1887;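 active = GFP signal above the screen-wide mean plus 3 SD, that is over about 124.5% of the solvent control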;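 note: AGP1-GFP fusion strain of S. cerevisiae within a five-strain barcoded multiplex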); conditions: 3 h, at 10 µM, stronger effect = higher value
# [6] = reduced mouse 2C T cell binding to pMHC/ICAM-1 vesicles – MLPCN validation set, flow cytometry, LFA-1/ICAM-1 modulator project, pilot screen (AID 2523); conditions: 2C mouse CD8+ T cells, at 7 µM, stronger effect = lower value; double positive events: measured here: CD8+/vesicle+ event percentage;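 for vesicle binding response: mean PE anti-B7-1 fluorescence of CD8+ cells relative to row control; 100% = QL9-loaded vesicles with DMSO vehicle in the same plate row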
# [7] = molecular target: Integrin beta-1 (Homo sapiens) + Integrin alpha-4 (Homo sapiens) (UniProt P13612+P05556); test: alpha4beta1 integrin LIBS antibody binding reduction – U937 cells, HUTS-21 mAb, flow cytometry, validation set, VLA-4 allosteric modulator project, pilot screen (AID 2674;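 active = inhibition above 50%, about 3 SD of the validation set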;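 note: antibody binding induced by the VLA-4 ligand LDV present at three times its Kd; 0% = LDV ligand with antibody and no compound and 100% = antibody without LDV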); conditions: HUTS-21 LIBS mAb binding, at 6.7 µM, stronger effect = higher value, binding induced by LDV ligand
# Sequence of Integrin beta-1 (Homo sapiens) + Integrin alpha-4 (Homo sapiens) (P05556 whole entry, looked up): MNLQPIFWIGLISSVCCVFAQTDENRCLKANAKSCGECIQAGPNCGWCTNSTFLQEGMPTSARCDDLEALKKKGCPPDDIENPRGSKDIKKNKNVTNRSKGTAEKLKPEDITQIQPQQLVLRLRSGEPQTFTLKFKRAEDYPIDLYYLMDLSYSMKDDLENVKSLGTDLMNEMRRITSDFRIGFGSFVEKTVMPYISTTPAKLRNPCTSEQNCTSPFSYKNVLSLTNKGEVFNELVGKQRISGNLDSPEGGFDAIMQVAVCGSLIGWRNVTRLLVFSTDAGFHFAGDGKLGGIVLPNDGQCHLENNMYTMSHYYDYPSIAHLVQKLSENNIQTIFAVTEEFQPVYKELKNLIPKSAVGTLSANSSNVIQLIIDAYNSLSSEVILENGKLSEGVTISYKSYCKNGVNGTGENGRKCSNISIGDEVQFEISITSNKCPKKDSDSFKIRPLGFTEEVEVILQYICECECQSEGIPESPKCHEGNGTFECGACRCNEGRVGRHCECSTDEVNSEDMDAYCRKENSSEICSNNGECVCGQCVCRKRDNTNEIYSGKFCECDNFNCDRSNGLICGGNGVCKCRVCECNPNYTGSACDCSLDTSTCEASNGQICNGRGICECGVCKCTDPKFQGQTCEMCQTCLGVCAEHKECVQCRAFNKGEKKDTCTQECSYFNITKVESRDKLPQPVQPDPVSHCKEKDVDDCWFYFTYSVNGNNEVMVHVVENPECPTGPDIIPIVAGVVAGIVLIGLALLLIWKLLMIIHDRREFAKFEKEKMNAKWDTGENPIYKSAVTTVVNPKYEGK
# Sequence of Integrin beta-1 (Homo sapiens) + Integrin alpha-4 (Homo sapiens) (P13612 whole entry, looked up): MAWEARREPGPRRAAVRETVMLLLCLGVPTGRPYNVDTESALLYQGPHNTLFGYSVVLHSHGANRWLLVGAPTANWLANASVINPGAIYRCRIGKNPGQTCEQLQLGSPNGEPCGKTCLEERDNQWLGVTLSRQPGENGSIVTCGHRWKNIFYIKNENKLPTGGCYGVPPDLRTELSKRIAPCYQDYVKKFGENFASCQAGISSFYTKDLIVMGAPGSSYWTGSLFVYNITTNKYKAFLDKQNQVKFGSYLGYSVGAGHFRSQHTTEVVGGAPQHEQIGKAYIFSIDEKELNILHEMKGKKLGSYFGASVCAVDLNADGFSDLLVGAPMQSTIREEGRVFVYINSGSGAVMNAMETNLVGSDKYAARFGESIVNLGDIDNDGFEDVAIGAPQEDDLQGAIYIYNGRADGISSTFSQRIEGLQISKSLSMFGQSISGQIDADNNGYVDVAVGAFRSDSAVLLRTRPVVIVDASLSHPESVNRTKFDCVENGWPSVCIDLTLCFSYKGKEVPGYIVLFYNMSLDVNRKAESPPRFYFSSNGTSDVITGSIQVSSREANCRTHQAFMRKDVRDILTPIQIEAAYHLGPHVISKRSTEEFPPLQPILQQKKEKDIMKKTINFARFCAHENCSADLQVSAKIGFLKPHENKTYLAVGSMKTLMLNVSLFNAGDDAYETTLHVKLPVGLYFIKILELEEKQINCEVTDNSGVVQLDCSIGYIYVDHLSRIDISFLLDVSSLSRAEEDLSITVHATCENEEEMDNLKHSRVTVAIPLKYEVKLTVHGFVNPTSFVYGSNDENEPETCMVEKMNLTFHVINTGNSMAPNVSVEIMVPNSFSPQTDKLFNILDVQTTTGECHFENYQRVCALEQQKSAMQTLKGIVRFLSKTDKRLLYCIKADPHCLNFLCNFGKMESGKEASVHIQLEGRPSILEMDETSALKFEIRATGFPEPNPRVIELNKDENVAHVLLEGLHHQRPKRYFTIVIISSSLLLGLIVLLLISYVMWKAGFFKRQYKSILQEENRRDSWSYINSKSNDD
# [8] = calorie-restriction mimetic ROS inhibitors, yeast – validation compound set, pilot screen (AID 2706;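 active = superoxide response below 65% of plate, a cut near 3 SD across the whole screen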;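 note: yeast exposed to compound for one week at 30 degrees C before staining; 100% = mean of all compound wells on the same plate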); conditions: S. cerevisiae aging, superoxide DHE fluorescence; at 10 µM, stronger effect = lower value
# [9] = molecular target: Beta-adrenergic receptor kinase 1 (Homo sapiens) (UniProt P25098); test: GRK2 binders displacing RNA aptamer, biochemical, validation, human GRK2, bead flow cytometry (AID 488806;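 active = aptamer binding inhibition above 30%, about 3 SD of noise from non-fluorescent compounds; inactive = inhibition at or below 30%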); conditions: bead-bound GRK2, FAM-aptamer displacement, at 10 µM, stronger effect = higher value
# Sequence of Beta-adrenergic receptor kinase 1 (Homo sapiens) (P25098 whole entry, looked up): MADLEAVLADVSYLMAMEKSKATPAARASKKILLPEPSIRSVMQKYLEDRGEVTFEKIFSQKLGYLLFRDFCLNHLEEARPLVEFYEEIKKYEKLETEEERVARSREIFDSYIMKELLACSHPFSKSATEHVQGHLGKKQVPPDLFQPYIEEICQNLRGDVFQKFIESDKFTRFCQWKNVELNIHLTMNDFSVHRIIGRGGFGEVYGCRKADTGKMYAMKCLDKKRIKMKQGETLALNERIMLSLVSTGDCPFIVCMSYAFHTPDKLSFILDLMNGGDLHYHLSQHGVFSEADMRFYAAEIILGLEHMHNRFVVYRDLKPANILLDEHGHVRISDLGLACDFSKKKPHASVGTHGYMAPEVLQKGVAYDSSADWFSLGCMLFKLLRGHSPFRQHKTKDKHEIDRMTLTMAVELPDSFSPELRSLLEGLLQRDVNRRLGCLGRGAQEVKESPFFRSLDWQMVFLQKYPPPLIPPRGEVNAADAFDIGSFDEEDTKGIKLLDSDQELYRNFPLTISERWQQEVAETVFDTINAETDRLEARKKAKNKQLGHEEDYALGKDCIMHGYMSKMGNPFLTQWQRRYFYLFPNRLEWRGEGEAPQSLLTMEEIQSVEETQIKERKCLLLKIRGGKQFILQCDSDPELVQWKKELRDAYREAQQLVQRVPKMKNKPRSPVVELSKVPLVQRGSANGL
# [10] = molecular target: AP-2 complex subunit beta (Homo sapiens) (UniProt P63010); test: beta-arrestin/AP2 interaction blockers – biochemical, validation set, GST-AP2 beads, flow cytometry, pilot screen (AID 504541;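 active = inhibition above 54%, about 3 SD of non-fluorescent compounds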;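 note: AP2 carries R879A mutation and is captured from E. coli lysate; bead-bound FITC arrestin peptide fluorescence measuring arrestin peptide binding to AP2; 0% = DMSO wells and 100% = excess unlabeled arrestin peptide control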); conditions: FITC arrestin peptide, at 10 µM, stronger effect = higher value, AP2 beta2 appendage fragment, R879A mutant
# Sequence of AP-2 complex subunit beta (Homo sapiens) (P63010 whole entry, looked up, the tested form may be a part, one chain of several): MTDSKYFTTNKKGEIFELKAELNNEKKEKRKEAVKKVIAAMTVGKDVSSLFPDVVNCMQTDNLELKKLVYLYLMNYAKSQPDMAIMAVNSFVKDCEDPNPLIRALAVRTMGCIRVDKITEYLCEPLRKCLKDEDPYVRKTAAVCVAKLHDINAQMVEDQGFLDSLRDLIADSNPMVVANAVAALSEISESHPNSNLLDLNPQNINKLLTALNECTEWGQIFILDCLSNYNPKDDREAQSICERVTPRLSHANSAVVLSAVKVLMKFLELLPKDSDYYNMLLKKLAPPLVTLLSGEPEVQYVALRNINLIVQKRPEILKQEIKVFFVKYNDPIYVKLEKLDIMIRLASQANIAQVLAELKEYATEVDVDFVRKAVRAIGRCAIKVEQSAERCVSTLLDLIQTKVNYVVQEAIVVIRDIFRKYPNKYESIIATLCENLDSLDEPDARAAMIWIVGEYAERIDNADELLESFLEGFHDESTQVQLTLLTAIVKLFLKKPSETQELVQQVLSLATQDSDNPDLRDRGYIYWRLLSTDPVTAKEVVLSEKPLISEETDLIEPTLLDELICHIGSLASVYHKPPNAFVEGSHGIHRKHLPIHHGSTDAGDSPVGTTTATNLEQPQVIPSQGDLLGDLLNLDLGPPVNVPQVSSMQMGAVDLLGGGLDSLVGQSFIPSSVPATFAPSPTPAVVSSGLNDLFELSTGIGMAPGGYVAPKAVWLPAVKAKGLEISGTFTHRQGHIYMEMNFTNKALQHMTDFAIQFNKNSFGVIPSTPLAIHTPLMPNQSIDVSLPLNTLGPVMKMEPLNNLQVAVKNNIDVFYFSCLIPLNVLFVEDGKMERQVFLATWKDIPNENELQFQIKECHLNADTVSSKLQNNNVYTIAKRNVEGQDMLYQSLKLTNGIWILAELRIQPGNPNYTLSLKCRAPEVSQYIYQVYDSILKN
# [11] = cytosolic pH regulators acting via V-ATPase – S. cerevisiae, pHLuorin, HTS validation (AID 504600; in the data active = response above about 15%;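 note: plate controls were DMSO for no effect and reference compound for full effect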); conditions: V-ATPase proton transport, at 10 µM, stronger effect = higher value
# [12] = tested on: anti-desmoglein-3 scFv antibody binding to human DSG3; test: blockers of pathogenic pemphigus antibody–desmoglein-3 binding – biochemical, validation compound set, bead-based, flow cytometry, pilot screen (AID 588368;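 active = binding below the plate cutoff, the plate median minus 3 SD, with a reading above zero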;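 note: signal is the median channel fluorescence of bead-bound GFP antibody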); conditions: Protein G beads, DSG3-Fc, scFv-GFP binding, at 10 µM, stronger effect = lower value
# [13] = Nile Red efflux blockade in pump-expressing yeast – validation compound set, multiplex, phenotypic, pilot screen (AID 588506;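 active = efflux inhibition above 0.42, the validation set average plus 4 SD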;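 note: Nile Red retained in cells so higher fluorescence means more efflux inhibition; 0 = negative control wells and 1 = enniatin B 25 µM full block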); conditions: S. cerevisiae pump-expressing triplex, Nile Red efflux flow cytometry; at 10 µM; stronger effect = higher value; the pumps come from Candida albicans
# [14] = molecular target: ATP-binding cassette sub-family B member 6 (Homo sapiens) (UniProt Q9NP58); test: blockers of ABCB6-driven porphyrin uptake – K562-ABCB6 cells, flow cytometry, validation set, pilot screen (AID 588550;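 active = inhibition above the screen-wide mean plus 3 SD, about 51%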;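 note: 0% = DMSO wells and 100% = benzethonium chloride 70 µM positive control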); conditions: K562-ABCB6 porphyrin accumulation, 1 h, at 10 µM, stronger effect = higher value
# Sequence of ATP-binding cassette sub-family B member 6 (Homo sapiens) (Q9NP58 whole entry, looked up): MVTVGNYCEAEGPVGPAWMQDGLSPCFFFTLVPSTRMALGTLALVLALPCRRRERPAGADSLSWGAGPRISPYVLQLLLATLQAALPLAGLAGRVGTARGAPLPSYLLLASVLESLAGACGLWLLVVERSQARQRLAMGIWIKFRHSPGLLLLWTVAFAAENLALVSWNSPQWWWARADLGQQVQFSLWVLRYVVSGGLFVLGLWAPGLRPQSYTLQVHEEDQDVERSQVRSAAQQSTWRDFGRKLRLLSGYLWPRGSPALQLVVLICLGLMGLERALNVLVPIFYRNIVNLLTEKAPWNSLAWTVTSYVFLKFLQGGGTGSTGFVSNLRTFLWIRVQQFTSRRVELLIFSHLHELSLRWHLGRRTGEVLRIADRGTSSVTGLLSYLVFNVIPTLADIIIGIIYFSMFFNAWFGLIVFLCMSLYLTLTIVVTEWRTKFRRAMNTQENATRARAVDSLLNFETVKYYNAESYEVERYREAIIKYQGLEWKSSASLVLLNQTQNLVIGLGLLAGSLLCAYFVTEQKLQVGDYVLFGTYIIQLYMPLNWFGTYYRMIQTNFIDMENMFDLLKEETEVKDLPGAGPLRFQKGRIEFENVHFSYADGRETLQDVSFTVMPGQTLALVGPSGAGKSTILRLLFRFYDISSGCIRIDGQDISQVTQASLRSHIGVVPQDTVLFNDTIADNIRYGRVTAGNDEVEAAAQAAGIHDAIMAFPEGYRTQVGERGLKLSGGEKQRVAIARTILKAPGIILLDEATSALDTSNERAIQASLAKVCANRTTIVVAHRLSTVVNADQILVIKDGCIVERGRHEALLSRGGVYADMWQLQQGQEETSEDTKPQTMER
# [15] = AML differentiation inducers, ER-HoxA9 marrow cells – cell-based, GFP/MAC1 double positive, flow cytometry, validation set, primary screen (AID 588685;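 active = differentiation response of at least 50%, scaled between solvent and reference control, from cells with both markers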;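 note: compound exposure lasts four days before antibody staining and flow analysis; 0% = DMSO wells and 100% = 5 µM fulvestrant positive control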); conditions: stronger effect = higher value, normalized: vehicle 0, fulvestrant 100
SMILES,percent of DMSO control GFP [1],GFP response vs DMSO [2],percent response of DMSO control [3],GFP response vs DMSO [4],"GFP response, % of DMSO [5]",double positive events [6] [%],vesicle binding response [6],inhibition [7],superoxide response (% of plate) [8],aptamer binding inhibition [9],inhibition [10],response [11],binding (% of control) [12],efflux inhibition (fraction of control) [13],inhibition [14],differentiation response [15]
C/C(=N\N=C1\NC(=O)C(CC(=O)Nc2ccc(Cl)cc2)S1)c1ccco1 (stereo not given),105% (inactive),101% (inactive),104% (inactive),91.3% (inactive),99.1% (inactive),54.2,112% (inactive),-17% (inactive),101% (inactive),16% (inactive),3.65% (inactive),-0.13% (inactive),94.4% (inactive),0.22 (inactive),8% (inactive),0% (inactive)
C[N+]12CCC(CC1)C(OC(=O)C(O)(c1ccccc1)c1ccccc1)C2 (stereo not given),96.8% (inactive),96.9% (inactive),99.8% (inactive),100% (inactive),95.8% (inactive),60.6,211% (inactive),2.56% (inactive),104% (inactive),-2% (inactive),-2.25% (inactive),2.36% (inactive),102% (inactive),-0.35 (inactive),10% (inactive),-21.2% (inactive)
COc1cc(OC)cc(C(=O)N[C@@H](CCSC)c2nc3ccccc3[nH]2)c1,98% (inactive),88.7% (inactive),105% (inactive),91.3% (inactive),96.4% (inactive),49.2,158% (inactive),-13.3% (inactive),98.5% (inactive),1% (inactive),-7.65% (inactive),0.15% (inactive),99.3% (inactive),-0.12 (inactive),3% (inactive),-8.27% (inactive)
CN1C(=O)C(O)(CC(=O)/C=C/C=C/c2ccccc2)c2ccccc21 (stereo not given),104% (inactive),98.9% (inactive),104% (inactive),94.3% (inactive),98.1% (inactive),54.8,153% (inactive),-0.24% (inactive),102% (inactive),2% (inactive),-6.66% (inactive),0.35% (inactive),99% (inactive),0.06 (inactive),5% (inactive),-18% (inactive)
CC(=O)c1c(N)nc2n(c1=O)CCCCC2,103% (inactive),102% (inactive),108% (inactive),93.3% (inactive),102% (inactive),55.2,201% (inactive),14.7% (inactive),94.2% (inactive),4% (inactive),2.65% (inactive),0.91% (inactive),98.7% (inactive),-0.09 (inactive),10% (inactive),9.49% (inactive)
O=C1CCCN1CCCn1cnc2c([nH]c3ccc(F)cc32)c1=O,105% (inactive),104% (inactive),101% (inactive),89.3% (inactive),101% (inactive),57.6,124% (inactive),10.9% (inactive),114% (inactive),-1% (inactive),-10.6% (inactive),1.63% (inactive),100% (inactive),-0.28 (inactive),10% (inactive),-27.6% (inactive)
COc1ccc(C=NCC2COc3ccccc3O2)cc1OC (stereo not given),103% (inactive),101% (inactive),98.8% (inactive),90.3% (inactive),95.5% (inactive),62.8,187% (inactive),0.69% (inactive),104% (inactive),-1% (inactive),17.1% (inactive),-2.12% (inactive),107% (inactive),0.63 (active),10% (inactive),-5.05% (inactive)
CCCN(CCC)S(=O)(=O)c1ccc(C(=O)O)cc1,101% (inactive),107% (inactive),96.9% (inactive),124% (inactive),104% (inactive),56.2,170% (inactive),1.62% (inactive),104% (inactive),1% (inactive),-3.49% (inactive),0.87% (inactive),99.3% (inactive),-0.05 (inactive),4% (inactive),-24.4% (inactive)
COc1ccc2[nH]c3c(c2c1)CCn1c-3nc2ccccc2c1=O,101% (inactive),105% (inactive),104% (inactive),116% (inactive),101% (inactive),48.2,168% (inactive),2.56% (inactive),95.3% (inactive),-2% (inactive),10.7% (inactive),11.4% (inactive),97.2% (inactive),-0.12 (inactive),7% (inactive),0% (inactive)
COc1cc2c(cc1OC)C(c1cc3ccccc3oc1=O)=NC(C)(C)C2,101% (inactive),103% (inactive),107% (inactive),96.4% (inactive),100% (inactive),46.8,137% (inactive),10.9% (inactive),117% (inactive),3% (inactive),-0.33% (inactive),2.07% (inactive),98.7% (inactive),0.1 (inactive),10% (inactive),-13.1% (inactive)
Nc1ccc(S(=O)(=O)c2ccc(N)cc2)cc1,100% (inactive),102% (inactive),93% (inactive),103% (inactive),99.3% (inactive),63.7,142% (inactive),8.15% (inactive),97.8% (inactive),0% (inactive),2.16% (inactive),-1.03% (inactive),100% (inactive),0.14 (inactive),5% (inactive),-5.05% (inactive)
CC1=CC(C)(C)N2C(=O)C3(NCCc4c3[nH]c3ccccc43)c3cc(C)cc1c32 (stereo not given),103% (inactive),98.9% (inactive),99.8% (inactive),82.3% (inactive),93.6% (inactive),63,162% (inactive),22.1% (inactive),97.3% (inactive),-3% (inactive),-4.18% (inactive),3.88% (inactive),104% (inactive),0.41 (inactive),4% (inactive),-5.05% (inactive)
COc1ccc(-c2[nH]ncc2C=O)cc1OC,99.3% (inactive),96.9% (inactive),106% (inactive),91.3% (inactive),95.8% (inactive),52,201% (inactive),-1.17% (inactive),93.7% (inactive),2% (inactive),11.3% (inactive),3.37% (inactive),101% (inactive),-0.12 (inactive),8% (inactive),-11.5% (inactive)
C[N+]12CCCCC1C(COC(=O)c1ccc3c(c1)OCO3)CCC2 (stereo not given),97.6% (inactive),96.9% (inactive),97.9% (inactive),85.3% (inactive),93.9% (inactive),62,116% (inactive),10.9% (inactive),99.1% (inactive),5% (inactive),-3.8% (inactive),1.26% (inactive),96.7% (inactive),0.14 (inactive),12% (inactive),-19.6% (inactive)
C[C@H](CS)C(=O)N1CCC[C@H]1C(=O)O,106% (inactive),98.9% (inactive),109% (inactive),96.4% (inactive),102% (inactive),58.6,186% (inactive),-2.11% (inactive),97.4% (inactive),0% (inactive),-2.44% (inactive),-1.86% (inactive),96.7% (inactive),-0.16 (inactive),8% (inactive),-29.3% (inactive)
COc1ccccc1C1C(C#N)=C(N)Oc2c1oc(CO)cc2=O (stereo not given),102% (inactive),96.9% (inactive),111% (inactive),103% (inactive),107% (inactive),52,174% (inactive),-11.4% (inactive),103% (inactive),2% (inactive),-6.41% (inactive),2.3% (inactive),95.9% (inactive),0.03 (inactive),9% (inactive),-11.5% (inactive)
CC#C[C@]1(O)CC[C@H]2[C@@H]3CCC4=CC(=O)CCC4=C3[C@@H](c3ccc(N(C)C)cc3)C[C@@]21C,103% (inactive),103% (inactive),110% (inactive),87.3% (inactive),102% (inactive),56.3,187% (inactive),-10.5% (inactive),94.9% (inactive),9% (inactive),25.2% (inactive),0.03% (inactive),94.6% (inactive),-0.16 (inactive),3% (inactive),-16.4% (inactive)
CCN(Cc1ccncc1)Cc1nc(Cc2ccccc2Cl)no1,95.8% (inactive),98.9% (inactive),102% (inactive),95.4% (inactive),94.2% (inactive),53.4,164% (inactive),-12.4% (inactive),111% (inactive),2% (inactive),8.49% (inactive),2.76% (inactive),101% (inactive),0.25 (inactive),7% (inactive),-27.6% (inactive)
CCN(CC)C1=C(Cl)C(=O)C(Cl)C12OCCO2 (stereo not given),100% (inactive),104% (inactive),88.1% (inactive),100% (inactive),89.2% (inactive),61.5,160% (inactive),6.29% (inactive),94.6% (inactive),-5% (inactive),49.7% (inactive),1.58% (inactive),95.6% (inactive),0.9 (active),10% (inactive),6.26% (inactive)
CNCCC=C1c2ccccc2CCc2ccccc21,100% (inactive),98.9% (inactive),110% (inactive),97.4% (inactive),102% (inactive),49.9,151% (inactive),21.2% (inactive),110% (inactive),0% (inactive),-0.2% (inactive),4.21% (inactive),100% (inactive),-0.12 (inactive),11% (inactive),-13.1% (inactive)

# — PubChem BioAssay
